Experimental data as given in the supplement of paper PMC7595190.

Tested on: MV4-11
Assay: CellTox Green cytotoxicity fluorescence relative to DMSO vehicle (fold of vehicle RFU); higher = more cell death (loss of membrane integrity), active = 2 or more
Description: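 Paediatric AML cell lines (MV4-11, CMK, Kasumi-1; 4x10^4 cells/well, 96-well) treated with single compounds from the Selleckchem apoptosis library at 0.01, 0.1 and 1 µM. Cytotoxicity was read with CellTox Green (RFU, Ex 485/Em 520) at 24, 48 and 72 h and normalised to the 0.1% DMSO vehicle. Normalised RFU >= 2 was taken as a successful, cell-killing treatment.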

Compound | CellTox Green cytotoxicity fluorescence (0.01 µM, 24 h) | CellTox Green cytotoxicity fluorescence (0.01 µM, 48 h) | CellTox Green cytotoxicity fluorescence (0.01 µM, 72 h) | CellTox Green cytotoxicity fluorescence (0.1 µM, 24 h) | CellTox Green cytotoxicity fluorescence (0.1 µM, 48 h) | CellTox Green cytotoxicity fluorescence (0.1 µM, 72 h) | CellTox Green cytotoxicity fluorescence (1 µM, 24 h) | CellTox Green cytotoxicity fluorescence (1 µM, 48 h) | CellTox Green cytotoxicity fluorescence (1 µM, 72 h)
CC1=C(O)C(=O)C=C2C1=CC=C1[C@@]2(C)CC[C@@]2(C)[C@@H]3C[C@](C)(C(=O)O)CC[C@]3(C)CC[C@]12C [Celastrol] | 0.931 (inactive) | 0.955 (inactive) | 0.964 (inactive) | 0.966 (inactive) | 0.976 (inactive) | 1.01 (inactive) | 1.29 (inactive) | 1.96 (inactive) | 2.21 (active)
O=c1[nH]c2ccccc2n1C1CCN(Cc2ccc(-c3[nH]c4cc5ncnc5cc4nc3-c3ccccc3)cc2)CC1 | 1 (inactive) | 0.995 (inactive) | 0.956 (inactive) | 1 (inactive) | 0.999 (inactive) | 0.993 (inactive) | 1.04 (inactive) | 1.1 (inactive) | 1.21 (inactive)
Cn1c(COP(=O)(NCCBr)NCCBr)cnc1[N+](=O)[O-] | 0.981 (inactive) | 0.971 (inactive) | 0.974 (inactive) | 0.97 (inactive) | 0.983 (inactive) | 1.04 (inactive) | 0.97 (inactive) | 1.38 (inactive) | 2.79 (active)
Cc1cc2c(C(C)C)c(O)c(O)c(C=O)c2c(O)c1-c1c(C)cc2c(C(C)C)c(O)c(O)c(C=O)c2c1O | 0.979 (inactive) | 1 (inactive) | 1 (inactive) | 1 (inactive) | 1 (inactive) | 0.993 (inactive) | 0.973 (inactive) | 0.959 (inactive) | 1.02 (inactive)
